# Test results from PubChem BioAssay.
# Molecular target: E3 ubiquitin-protein ligase XIAP (Homo sapiens) (UniProt P98170)
# Assay: small molecules binding XIAP protein – biophysical, small-molecule microarray, fluorescence 635 nm, primary screen (AID 1181);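 further: score merges 667 nm emission and signal to noise over triplicate slides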
# Conditions: higher = more signal
# E3 ubiquitin-protein ligase XIAP (Homo sapiens), sequence (P98170 whole entry, looked up): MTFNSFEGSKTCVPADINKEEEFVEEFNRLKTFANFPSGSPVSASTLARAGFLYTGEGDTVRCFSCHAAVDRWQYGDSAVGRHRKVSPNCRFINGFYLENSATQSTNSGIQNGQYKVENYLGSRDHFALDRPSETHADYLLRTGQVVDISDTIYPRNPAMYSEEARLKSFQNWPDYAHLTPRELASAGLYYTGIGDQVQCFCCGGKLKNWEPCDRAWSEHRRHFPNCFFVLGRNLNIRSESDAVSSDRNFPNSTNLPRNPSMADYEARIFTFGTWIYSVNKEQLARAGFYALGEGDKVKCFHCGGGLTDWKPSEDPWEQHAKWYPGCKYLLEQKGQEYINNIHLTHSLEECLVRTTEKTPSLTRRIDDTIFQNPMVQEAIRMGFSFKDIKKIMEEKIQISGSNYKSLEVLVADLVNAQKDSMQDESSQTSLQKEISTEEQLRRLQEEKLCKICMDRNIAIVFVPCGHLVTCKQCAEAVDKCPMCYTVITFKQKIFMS
row,SMILES,composite z-score
1,O=C1c2ccccc2[C@](Cc2ccccc2I)(C(=O)NCc2ccccc2)[C@H](c2ccc(CO)cc2)N1C1CCCCC1,0.182
2,COc1ccc(C(O)C2C=CC3C(=O)N(C)C(=O)C3N2N2CCCCC2)cc1 (stereo not given),0.0728
3,C=C1C2CC3C(=C4C(CO[C@@H]4[C@H]4CCCN4S(=O)(=O)c4ccccc4[N+](=O)[O-])C4C(=O)N(C)C(=O)C34)CC2C(=O)N1C (stereo not given in full),-0.102
4,COCCOC(=O)N1C(=O)[C@@]2(c3cc(C#CC4=CCCCC4)ccc31)[C@H](c1ccc(O)cc1)N1[C@H](c3ccccc3)[C@H](c3ccccc3)OC(=O)[C@H]1[C@@H]2C(=O)Nc1nc2ccccc2s1,0.0114
5,C[C@H]1C2=C3C(CC[C@H]4C(OCc5ccc(F)cc5C(F)(F)F)OC[C@](C)([C@@H]34)N(C(=O)OC(C)(C)C)C2)C(CO)C1CO (stereo not given in full),0.147
6,COCCOC(=O)N1C(=O)[C@@]2(c3cc(C#CC4(O)CCCCCC4)ccc31)[C@H](C(=O)N1CCCCCCC1)[C@H]1C(=O)O[C@H](c3ccccc3)[C@H](c3ccccc3)N1[C@@H]2c1ccc(OCCO)cc1,0.293
7,COCCOC(=O)N1C(=O)[C@@]2(c3cc(C#CC4(O)CCCCCC4)ccc31)[C@H](C(N)=O)[C@H]1C(=O)O[C@H](c3ccccc3)[C@H](c3ccccc3)N1[C@@H]2c1ccccc1OCCO,-0.229
8,CC(=O)N1Cc2ccccc2C[C@]2(N=C(c3ccc(OCCCO)cc3)O[C@@H]2c2ccccc2)C1=O,0.247
9,O=C1OCC=C[C@H]2OC34C=CCN(c5ccc(Cl)cc5)C(=O)[C@H]3N(CCCCCO)C(=O)[C@@H]4[C@@H]12 (stereo not given in full),0.287
10,C=C(C(=O)CC[C@H](OC(=O)c1cccnc1)c1cccc(OCCO)c1)C(C)C,-0.0117
11,CC(C)C(O)C1C=CC2C(=O)N(C)C(=O)C2N1N(c1ccccc1)c1ccccc1 (stereo not given),0.23
12,O=C1O[C@@H](c2ccccc2)[C@@H](c2ccccc2)N2[C@@H](c3ccc(O)cc3)[C@]3(C(=O)Nc4ccccc43)[C@@H](C(=O)Nc3nc4ccccc4s3)[C@H]12,-0.0045
13,COC(=O)[C@@]1(Cc2ccc(OC)cc2)[C@H]2c3cc(C(=O)N(C)C)n(Cc4ccccc4)c3C[C@H]2CN1C(=O)c1ccccc1,0.0791
14,CC1CC/C=C\[C@H]2OC34C=CCN(CCN5CCOCC5)C(=O)[C@H]3N(CCO)C(=O)[C@@H]4C2C(=O)O1 (stereo not given in full),-0.128
15,COC(=O)[C@]1(CCS(=O)(=O)c2ccccc2)N=C(c2ccc(OCCCO)cc2)O[C@@H]1c1ccccc1CN=[N+]=[N-],-0.0062
16,CC(C)(C)OC(=O)CC[C@]1(C(=O)O)N=C(c2ccc(OCCCO)cc2)O[C@H]1c1ccccc1,-0.0594
17,O=C1c2ccccc2[C@@]2(Cc3ccccc3N(C3CC3)C2=O)[C@H](c2ccc(CO)cc2)N1C1CCCCC1,0.242
18,COCCOC(=O)N1C(=O)[C@@]2(c3ccccc31)[C@H](c1ccc(OCCO)cc1)N1[C@H](c3ccccc3)[C@H](c3ccccc3)OC(=O)[C@H]1[C@@H]2C(=O)Nc1nc2ccccc2s1,0.259

row,SMILES,composite z-score
1,[N-]=[N+]=Nc1ccccc1C[C@@]1(C(=O)O)N=C(c2ccc(OCCCO)cc2)O[C@@H]1c1ccccc1,0.427
2,CCCNC(=O)[C@@]1(c2ccc([N+](=O)[O-])cc2)CC(=O)N(C2CCCCC2)[C@@H]1c1ccc(CO)cc1I,0.134
3,COc1ccc([Si](C)(C)[C@H]2[C@H](CCn3cc([C@H](O)c4ccccc4)nn3)O[C@@]3(C(=O)N(Cc4ccc(N5CCOC5=O)cc4)c4ccccc43)[C@@H]2C)cc1,-0.171
4,COCCCNC(=O)[C@@]1(Sc2ccc(C)cc2)CC(=O)N(Cc2cc(C(F)(F)F)cc(C(F)(F)F)c2)[C@@H]1c1ccc(CO)cc1,-0.0571
5,C=CCC(OC(C)=O)[C@@H]1[C@@H](N(Cc2cc3ccccc3o2)C(=O)Cc2ccc(F)cc2)c2cc(OCCCO)ccc2N1C(=O)c1ccc2ccccc2n1 (stereo not given in full),-0.217
6,CCCCC(=C=CC[C@@H](O)c1ccc(OCCO)cc1)C[C@@H](O)COCc1ccccc1,0.124
7,O=C1O[C@@H](c2ccccc2)[C@@H](c2ccccc2)N2[C@@H](c3ccc(O)cc3)[C@]3(C(=O)Nc4ccc(C#CCCO)cc43)[C@@H](C(=O)NC[C@H](O)c3ccccc3)[C@H]12,0.363
8,[N-]=[N+]=Nc1ccccc1[C@@H]1OC(c2ccc(OCCCO)cc2)=N[C@]1(CCS(=O)(=O)c1ccccc1)C(=O)NCCN1CCOCC1,-0.34
9,COCCCNC(=O)[C@@H]1c2ccccc2C(=O)N(Cc2ccccc2C(F)(F)F)[C@H]1c1ccc(CO)cc1,-0.138
10,NC(=O)N1C(=O)C2C(C1=O)C1C=C(CCCO)C2C(c2cccs2)N1Cc1cc2c(cc1Br)OCO2 (stereo not given),-0.267
11,CCOC(=O)C[C@H]1[C@H](OC(=O)c2ccccc2-c2ccccc2)[C@@H](NC(=O)CC(C)C)c2cc(OCCCO)ccc2N1C(=O)c1ccc2ccccc2n1,0.0993
12,CN1C(=O)C2C=CC(C(O)C3CCCCC3)N(N3CCCCC3)C2C1=O (stereo not given),-0.0548
13,CO[C@H]1O[C@H](CO)[C@@H](OC(=O)Nc2ccc(C(F)(F)F)cc2)[C@H](OC(=O)Nc2ccc3c(c2)OCO3)[C@H]1OC(=O)Nc1ccc2c(c1)OCO2,-0.289
14,NCCCCCCNC(=O)[C@@H]1C[C@@H]2C(=O)N3CCC[C@H]3C(=O)N2[C@@H]1c1ccc(O)cc1,-0.209
15,COC(=O)C(CC#Cc1ccc2c(c1)[C@]1(C(=O)N2)[C@H](C(=O)O)[C@H]2C(=O)O[C@H](c3ccccc3)[C@H](c3ccccc3)N2[C@@H]1c1ccccc1OCCO)C(=O)OC,-0.0673
16,CCOC(=O)[C@H]1C/C=C/C[C@H](C(=O)OCC)C(=O)O[C@H]2[C@@H](OC)O[C@H](CO)[C@@H](OC(=O)CCc3ccccc3)[C@@H]2OC1=O,0.023
17,C[C@]12C(=O)N(CCCCCCO)[C@@H]3C(=O)N(c4ccc(Cl)cc4)CC=CC31O[C@@H]1/C=C\CCCOC(=O)C12 (stereo not given in full),-0.235
